# Screens deposited in PubChem BioAssay by National Center for Advancing Translational Sciences (NCATS).
# RORgamma inh = qHTS for inhibitors of ROR gamma transcriptional activity. Nuclear receptor ROR-gamma (Mus musculus), P51450. Drosophila S2 Gal4-RORgamma UAS-luciferase reporter, 20 h. Potency, µM (highest dose often 53.6 µM), for the others: at the top dose activity change, negative = inhibition, most hits filed as inhibitors. 310,000 compounds, 5.4% hits. AID 2551, 2010; also: potency is read from the fitted curve at half-maximal effect; % is scaled to controls: 0 for no effect and ±100 for the full control effect; nearly all actives have a fitted effect of over 60% in size
#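 Luciferase reporter read in Schneider cells carrying Gal4-RORγ (mouse) and UAS-Photinus luciferase; cells given compound 1 h before 700 uM copper sulfate induction, then incubated 20 h at ambient temperature.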
# Six1-Eya2 inh = qHTS Assay for Inhibitors of the Six1/Eya2 Interaction; AlphaScreen GST-Six1/His-Eya2 binding, biochemical; active compounds read low; activity change, % (no concentration beside the values); 360,000 compounds, 0.56% hits; in the data active = activity change below about -65%; inconclusive = mostly about -30% to -63%; also: % is scaled to controls: 0 for no effect and ±100 for the full control effect
#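 Compounds are tested against tagged Six1 and Eya2 proteins bridged by glutathione donor and nickel acceptor beads; after a one-hour incubation at 37 °C without light, AlphaScreen emission is recorded.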
# CtBP-E1A blk = qHTS Assay for Inhibitors of the CtBP/E1A Interaction; CtBP / adenovirus E1A interaction (AlphaScreen); activity change, % (no concentration beside the values); AlphaScreen GST-E1A/His-CtBP binding, 1536-well; active compounds read low; 340,000 compounds, 0.49% hits; in the data active = activity change below about -65%; inconclusive = mostly about -30% to -63%; also: % is scaled to controls: 0 for no effect and ±100 for the full control effect
#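 GST-E1A and His-tagged CtBP (125 nM each as 5X stock) were preincubated with pin-transferred compound for 2 h at 37 °C in the dark, then glutathione donor and nickel acceptor beads were added for 1 h before AlphaScreen reading.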
# CBFb-RUNX1 inh = qHTS Assay for Compounds Blocking the Interaction Between CBF-beta and RUNX1 for the Treatment of Acute Myeloid Leukemia; AlphaScreen CBFb-His/RUNX1-biotin binding, biochemical; Potency, µM (series often up to 59.8 µM), without a hit: at the highest dose activity, negative = inhibition, usual class: inhibitors; 230,000 tested, under 10 active; AID 1477, 2009; also: % of control where 0% means no effect
#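 Room-temperature protein-protein interaction test with 30 nM each of His-tagged CBF-beta and biotinylated RUNX1, 15 min with compound, then 90 min with nickel plus streptavidin beads. Signal read in AlphaScreen mode.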
# Gal4-VP16 FLuc = VP16 counterscreen qHTS for inhibitors of ROR gamma transcriptional activity; Potency, µM (top dose mostly 53.6 µM), without a hit: at the top dose activity, negative = inhibition, usual class: inhibitors; Drosophila S2 Gal4-VP16 UAS-luciferase, luminescence, 20 h; 310,000 compounds, 3.5% hits;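 also: Gal4-VP16 expression switched on by copper sulfate through the metallothionein promoter; potency is read from the fitted curve at half-maximal effect; % is scaled to controls: 0 for no effect and ±100 for the full control effect; nearly all actives have a fitted effect of over 50% in size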
# MBNL1 CUG block = qHTS Assay for Inhibitors of MBNL1-poly(CUG) RNA binding; Muscleblind-like protein 1 (Homo sapiens), Q9NR56; Potency, µM (series often up to 57.5 µM), for inactives: top-dose activity change, negative = inhibition, most hits filed as inhibitors; 280,000 compounds, 0.036% hits; TR-FRET MBNL1-His/biotin-(CUG)12 binding, 665/545 ratio; active = well fitted inhibition curve with a large enough effect in the signal ratio, with a control signal flat, not every such curve was filed as active; inconclusive = small, poorly fitted or top-dose-only effect, or effect the other way, or a change in a side signal; inactive = no such curve, though single readings can be large or run the other way; the % refers to the signal ratio; also: potency is read from the fitted curve at half-maximal effect; % is scaled to controls: 0 for no effect and ±100 for the full control effect
# Target sequence (Q9NR56 whole entry, looked up): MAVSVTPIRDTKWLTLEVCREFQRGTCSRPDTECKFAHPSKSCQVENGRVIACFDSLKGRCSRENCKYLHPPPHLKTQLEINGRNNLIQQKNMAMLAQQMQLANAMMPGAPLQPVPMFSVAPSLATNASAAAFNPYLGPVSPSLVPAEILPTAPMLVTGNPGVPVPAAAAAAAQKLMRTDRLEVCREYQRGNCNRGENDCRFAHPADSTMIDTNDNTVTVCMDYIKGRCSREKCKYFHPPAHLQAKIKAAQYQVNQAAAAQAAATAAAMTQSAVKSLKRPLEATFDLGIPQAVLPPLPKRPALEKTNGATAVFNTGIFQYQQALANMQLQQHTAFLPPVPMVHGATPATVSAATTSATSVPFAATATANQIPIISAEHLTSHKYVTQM
#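 MBNL1-His + Biotin-(CUG)12, cpd titration 92 nM–58 uM; Tb anti-His Ab 0.055 ng/ul, SA-XL665 5 nM (final); 60 min RT; ratiometric 665/545 nm, Ex 340 nm; normalized to buffer and full-complex controls.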
# Starred values were filed as active, the others as inactive; i = inactive; u = inconclusive; x = no result given; [ ] = dose if it differs, or a comment. In the library only some 5.5% were active in any assay of this set; here they are far more common. Unless noted, calls follow the shape of the dose curve; as a rule, active = well fitted curve in the direction sought with a large enough effect; inconclusive = small, poorly fitted or top-dose-only effect, or another doubt; inactive = no such curve, though single readings can be large; an effect the other way counts as inactive or inconclusive.
SMILES,RORgamma inh,Six1-Eya2 inh,CtBP-E1A blk,CBFb-RUNX1 inh,Gal4-VP16 FLuc,MBNL1 CUG block
O=C(OCn1ncc(Cl)c(Cl)c1=O)c1cccc(C(F)(F)F)c1,-5.6%,-24.3,-14.4,-1.8%,-13.9%,i
Cc1nn(-c2ccccc2)c(C)c1/C=N/n1c(-c2ccc(Cl)cc2)n[nH]c1=S,12.6µM*,-9.7,-12.3,-0.1%,8.91µM*,-2.6%
O=C(NC(=S)Nc1ccc2c(c1)OCCO2)c1ccccc1,3.98µM*,-22.9,-20.2,-11.7%,u,1.0%
O=[N+]([O-])c1ccc(-c2cn(-c3ccccc3)c(=S)[nH]2)cc1,u,2.5,16.2,-2.0%,u,7.5%
COc1ccc(-c2cnn3c(N)c(S(=O)(=O)c4ccccc4)cnc23)cc1,2.82µM*,-19.0,-4.4,1.2%,5.62µM*,6.3%
Cc1ccccc1Nc1ncnc2c1cnn2-c1ccccc1,u,-11.9,-0.5,6.2%,15.8µM*,-7.9%
COc1ccc(NC(=S)Nc2cc(C)[nH]n2)cc1Cl,u,-25.8,-19.5,-10.9%,u,-7.2%
Cc1cc(C)c2nc(NNC(=O)c3ccc(S(=O)(=O)N4CCCCC4)cc3)sc2c1,3.16µM*,-2.0,-3.8,-2.8%[2.36 µM],8.91µM*,33.7%
CCOC(=O)C1CCCN(C(=O)CCc2nnc(-c3ccc(C(C)=O)s3)o2)C1 (stereo unspecified),2.4%,0.0,-11.1,x,-2.4%,u
COc1ccc(C)cc1NC(=O)Nc1ccc(C(=O)N2CCCC2)cc1,-13.1%,0.4,2.0,x,13.0%,-0.9%
Cc1c(CCC(=O)N2CCC(C(=O)O)(c3ccccc3)CC2)c(=O)oc2cc3oc4c(c3cc12)CCCC4,1.12µM*,-0.5,-9.4,x,u,27.4%
CCCCCC(=O)Nc1nc2ccccc2[nH]1,6.31µM*,20.8,31.9,2.4%,u,-0.7%
CC(C)CCn1c(=S)[nH]c2ncccc2c1=O,5.01µM*,2.7,4.3,-3.3%,-27.9%,5.6%
Cc1ccccc1C(=O)N1CCC(C(=O)OCc2nc(N)nc(Nc3ccccc3)n2)CC1,x,-4.8,x,x,x,x
COc1ccccc1NC(=O)C1=C(C)NC2=C(C(=O)CC(c3ccc(OC)c(OC)c3)C2)C1c1coc2ccccc2c1=O (stereo unspecified),u,-78.4*,-20.4,-21.4%,-0.6%,15.0%
CC(C)(C)OC(=O)N[C@H](C(=O)OC(C)(C)C)c1ccc(C(F)(F)F)cc1,x,21.3,-17.1,x,x,x
COc1ccc2nc3c(cc2c1)Cc1ccccc1-3,2.51µM*,x,x,2.3%,2.51µM*,x
CCn1cc(C(=O)N2CCCC2)c(=O)c2cc(S(=O)(=O)N3CCOCC3)ccc21,4.47µM*,3.5,0.9,7.0%,3.0%,-5.7%
S=c1[nH]nc(-c2ccc(Cl)cc2)n1/N=C/c1cccs1,3.55µM*,-9.6,-2.2,3.4%,-20.0%,4.8%
CCn1c(NC(=O)c2cccc(Cn3cc(Cl)cn3)c2)nc2ccccc21,2.82µM*,2.4,4.0,0.7%,2µM*,u
COc1cc(/C=N/NC(=O)c2c(C)nnn2-c2nonc2N)ccc1O,4.4%,-20.1,-18.4,19.4%,2.4%,u
Cc1ccc(-c2nc(N/N=C/c3ccncc3)c3ccccc3n2)cc1,u,-29.6,-24.1,0.2%,0.282µM*,-0.3%
O=C(O)c1[nH]c2ccc(Br)cc2c1CCN1C(=O)c2cccc([N+](=O)[O-])c2C1=O,24.7%,-2.8,-8.0,-2.7%,-5.4%,x
CN(C)c1ccc(CNCCC(Cc2ccccc2)c2ccco2)cc1 (stereo unspecified),u,-65.5*,u,-13.0%,u,-4.4%
COc1cccc(-c2csc(N3CCN(C(=S)Nc4ccccc4C)CC3)n2)c1,7.08µM*,-19.1,x,-13.6%,u,2.7%
SMILES,RORgamma inh,Six1-Eya2 inh,CtBP-E1A blk,CBFb-RUNX1 inh,Gal4-VP16 FLuc,MBNL1 CUG block
COCCNc1nc(=S)[nH]c2cc(OC)c(OC)cc12,-19.4%,-79.6*,-87.0*,6.5%,-4.1%,-8.0%
CCc1ccc(OCc2n[nH]c(=S)n2C(C)CCCC(C)C)cc1 (stereo unspecified),6.31µM*,-8.7,2.7,6.7%,-22.2%,-5.1%
Cc1noc(C)c1CSc1nc2ccccc2n1CCc1ccccc1,7.08µM*,-1.3,-9.3,11.0%,u,3.5%
CCCCN(CCCC)C(=S)NC(=O)C(C)(C)C,3.16µM*,-3.3,17.6,-11.7%,6.31µM*,-3.6%
CCCOc1ccc(C(=O)Nc2nc(C)c(Cc3ccc4c(c3)OCO4)s2)cc1,u,5.5,x,-8.7%,u,u
O=S(=O)(c1ccc(NC(=S)NN=C2CCCCC2)cc1)N1CCOCC1,8.91µM*,-12.0,0.0,-4.1%,u,-0.8%
Cc1ccc(/C=C2\C(=O)ON=C2c2ccccc2)o1,-9.5%,-3.1,0.0,4.7%,-4.3%,2.2%
O=C(Cc1ccc(F)cc1)N/N=C/c1ccccn1,-31.9%,-3.5,-9.7,-13.8%,10.9%,0.6%
N#Cc1c(N)[nH]c(=S)c(C#N)c1-c1ccccc1,10µM*,-15.3,-24.2,1.6%,u,2.9%
CCOc1ccc(NC(=O)CN2CCN(CC(=O)c3ccc(OC)c(OC)c3)CC2)cc1,2.51µM*,-9.5,-3.0,3.4%,5.2%,5.2%
O=C(N/N=C/c1c(O)ccc2ccccc12)c1cccc(C(F)(F)F)c1,3.16µM*,-27.8,-14.3,-7.7%,5.01µM*,-15.4%
Cc1ccccc1C(=O)NCCOc1ccccc1Cl,-40.9%,6.4,6.5,x,3.2%,5.2%
CSc1ccccc1NC(=S)NCc1ccc(Cl)cc1,7.08µM*,-7.6,3.5,x,11.2µM*,-7.8%
CCOc1ccc(C(=O)Nc2cccc(-c3nc4ccccc4[nH]3)c2C)cc1[N+](=O)[O-],30.4%[10 µM],1.1,7.2,-8.0%,-1.7%,x
CCN(c1ccccc1)S(=O)(=O)c1ccc(C(=O)Nc2nnc(COC)o2)cc1,0.562µM*,-22.4,-0.9,-8.0%,1.26µM*,-6.7%
COc1ccc2c(c1)CCC1=C2NC(=S)NC1c1ccc(N(C)C)cc1 (stereo unspecified),2.82µM*,-8.3,0.0,u,3.55µM*,9.1%
C[C@H]1CN([C@@H](C)CO)C(=O)CCCn2nncc2CO[C@@H]1CN(C)Cc1cccc2c1OCCCO2,x,-0.2,3.6,x,x,x
